TIM10 inh: inhibits growth of TIM10 yeast strain; S. cerevisiae TIM10 strain growth, BacTiter-Glo luminescence, 24 h; actives 1.4% (n = 330,000); inhibition, % at 10 µM;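 active means inhibition of 40% or more at the single tested concentration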;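 further: wild-type TIM10 isogenic control strain grown at permissive 25 °C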
V-ATPase pH: alters yeast V-ATPase proton transport; actives 0.37% (n = 350,000); S. cerevisiae, pHLuorin cytosolic pH fluorescence; response, % at 10 µM; in the data active means response mostly above about 7.3%, no sharp cut-off; inactive means mostly below about 5.4%; further: actives read high
tim23-1 inh: growth inhibitors of tim23-1 mutant yeast; S. cerevisiae tim23-1 growth, BacTiter-Glo luminescence, 24 h; inhibition, % at 20 µM; actives 1.3% (n = 330,000); AID 463212;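 active means growth inhibition of the mutant yeast at or above 50%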;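 further: temperature-sensitive mutant grown at 25 °C; plate controls were DMSO-treated mutant yeast for no effect and medium wells lacking yeast for full effect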
PfHsp90 yeast 2: reduces growth (ATP signal) of yeast expressing P. falciparum Hsp90 | S. cerevisiae expressing PfHsp90, BacTiter-Glo ATP, 48 h; yeast lacking PDR1 and PDR3 efflux regulators | inhibition, % at 9.4 µM | actives 0.32% (n = 310,000) | AID 504621;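 active means every replicate shows inhibition above about 80%, whatever the replicate mean, limit read from the data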;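 further: 0% = DMSO neutral controls and 100% = 20 µM radicicol positive controls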
SKKanGAS inh: inhibitors of SKKanGAS S. pyogenes growth in kanamycin (SK-promoter or general growth effect); BacTiter-Glo, 6 h; actives 1.3% (n = 300,000); inhibition, % at 7.5 µM;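 active means mean replicate score, as percent of positive control median, at least 50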;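 further: strain carries kanamycin resistance gene driven by streptokinase promoter and grows in 40 µg/ml kanamycin; loss of luminescence reflects streptokinase promoter inhibition or plain growth inhibition; 0% = median of DMSO wells and 100% = positive control at its reference dose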
tim10-1 inh: tim10-1 yeast growth inhibition | S. cerevisiae tim10-1 ts strain growth, BacTiter-Glo, 24 h | inhibition, % at 20 µM | actives 2.2% (n = 330,000) | AID 463190;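 active means inhibition of at least 40%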;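 further: mutant grown at 25 °C; 0% = DMSO wells with yeast and 100% = wells holding no yeast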
tim10-1 conf: tim10-1 yeast growth inhibition, confirmed. shares compounds with tim10-1 inh. S. cerevisiae tim10-1 ts strain growth, BacTiter-Glo, 24 h. inhibition, % at 20 µM. actives 56% (n = 7,400);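 active means inhibition of yeast growth at or above a set limit in either of two repeat tests at 20 µM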;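 further: tim10-1 mutant grown at permissive 25 °C to find synthetic lethal compounds; 0% = DMSO yeast wells and 100% = medium wells without yeast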
* = called active by the depositor. Most compounds without a hit are left out; they make up all but 4.6% or so of the library.

How did COc1ccc(N(CCN2C(=O)c3ccccc3C2=O)C(=O)c2cccc([N+](=O)[O-])c2)cc1 do in these assays?
TIM10 inh: 35; V-ATPase pH: 3; tim23-1 inh: 49; PfHsp90 yeast 2: -16; SKKanGAS inh: 1; tim10-1 inh: 40; tim10-1 conf: 35*

Results for CCCc1ccc(-c2cc(NC(=O)CSc3nnc(N)s3)n(-c3ccccc3)n2)cc1 ?
TIM10 inh: 19; V-ATPase pH: -4; tim23-1 inh: 12; PfHsp90 yeast 2: 39; SKKanGAS inh: 8; tim10-1 inh: 43*; tim10-1 conf: 11

What do the screens show for `COc1ccc(OC)c(C2=Nn3c(nnc3C3CCCCC3)SC2)c1`?
TIM10 inh: 31; V-ATPase pH: -3; tim23-1 inh: 19; PfHsp90 yeast 2: -36; SKKanGAS inh: -1; tim10-1 inh: 28

What do the screens show for `CN(C)S(=O)(=O)c1cccc(NC(=O)c2ccccc2OCc2ccc(F)cc2)c1`?
TIM10 inh: 23; V-ATPase pH: -5; tim23-1 inh: 25; PfHsp90 yeast 2: 14; SKKanGAS inh: 3; tim10-1 inh: 17

What do the screens show for `CCn1c(C)c(C(C)=O)c(N2CCN(c3cccc(Cl)c3)CC2)nc1=S`?
TIM10 inh: 9; V-ATPase pH: 5; tim23-1 inh: 13; PfHsp90 yeast 2: -20; SKKanGAS inh: -10; tim10-1 inh: 44*; tim10-1 conf: 16

What do the screens show for `CC(C)c1ccc(NC(=O)c2ccccc2NC(=O)C2CCCCC2C(=O)O)cc1` (stereo not drawn)?
TIM10 inh: 6; V-ATPase pH: 5; tim23-1 inh: 10; PfHsp90 yeast 2: -4; SKKanGAS inh: 7; tim10-1 inh: 14

How did Cc1ccc(C)c(C(=O)Cn2ncc(Cl)c(Cl)c2=O)c1 do in these assays?
TIM10 inh: -4; V-ATPase pH: -1; tim23-1 inh: 43; PfHsp90 yeast 2: 26; SKKanGAS inh: -2; tim10-1 inh: 23

How did S=C(NCCc1cccc(Cl)c1)NC1CCCCC1 do in these assays?
TIM10 inh: 28; V-ATPase pH: 0; tim23-1 inh: 38; PfHsp90 yeast 2: -21; SKKanGAS inh: 24; tim10-1 inh: 40*; tim10-1 conf: 25

How did Cn1nnnc1SC1CC(=O)N(c2ccccc2)C1=O (stereo not drawn) do in these assays?
TIM10 inh: 11; V-ATPase pH: -1; tim23-1 inh: 32; PfHsp90 yeast 2: 8; SKKanGAS inh: 18; tim10-1 inh: 21

Results for CCn1c(=O)c(C(=O)Nc2ccccc2C)c(O)c2ccccc21 ?
TIM10 inh: -4; V-ATPase pH: 1; tim23-1 inh: -5; PfHsp90 yeast 2: 5; SKKanGAS inh: -3; tim10-1 inh: -5

What do the screens show for `Cc1ccc(O)c(C2=Nc3ccccc3N=C(c3cccc([N+](=O)[O-])c3)C2)c1`?
TIM10 inh: 14; V-ATPase pH: -2; tim23-1 inh: 3; PfHsp90 yeast 2: -10; SKKanGAS inh: 6; tim10-1 inh: 40*; tim10-1 conf: 18

Results for C/C(=N\N(C)C)C1=C(O)c2ccccc2C1=O ?
TIM10 inh: 5; V-ATPase pH: -2; tim23-1 inh: 22; PfHsp90 yeast 2: -11; SKKanGAS inh: 0; tim10-1 inh: 8

Results for Oc1ccc(Nc2nc(-c3ccccc3F)nc3ccccc23)cc1 ?
TIM10 inh: 20; V-ATPase pH: 1; tim23-1 inh: 38; PfHsp90 yeast 2: 8; SKKanGAS inh: 8; tim10-1 inh: 36

Results for NC(=O)CSc1nnc(-c2ccccn2)n1Cc1ccco1 ?
TIM10 inh: 5; V-ATPase pH: -1; tim23-1 inh: 0; PfHsp90 yeast 2: 1; SKKanGAS inh: -7; tim10-1 inh: 9

How did COc1ccc(CCNC(=O)c2ccc(S(=O)(=O)N3CCCCC3)cc2)cc1 do in these assays?
TIM10 inh: 30; V-ATPase pH: 4; tim23-1 inh: 34; PfHsp90 yeast 2: -14; tim10-1 inh: 21

Results for Cc1ccccc1/C=N/n1c(C2CCCCC2)n[nH]c1=S ?
TIM10 inh: 26; V-ATPase pH: 0; tim23-1 inh: 40; PfHsp90 yeast 2: -23; SKKanGAS inh: 2; tim10-1 inh: 27

Results for CC(C)CC(=O)Nc1cccc(NC(=O)c2ccccc2Cl)c1 ?
TIM10 inh: -3; V-ATPase pH: 2; tim23-1 inh: 25; PfHsp90 yeast 2: -17; SKKanGAS inh: -2; tim10-1 inh: 5

Results for N/C(=N\OC(=O)C(c1ccccc1)c1ccccc1)c1cccnc1 ?
TIM10 inh: -8; V-ATPase pH: -2; tim23-1 inh: 19; PfHsp90 yeast 2: -7; SKKanGAS inh: 2; tim10-1 inh: 41*; tim10-1 conf: 8

Results for CCOc1cc(/C=C2\N=C(SC)SC2=O)cc([N+](=O)[O-])c1OC(C)=O ?
TIM10 inh: 15; V-ATPase pH: -2; tim23-1 inh: 46; PfHsp90 yeast 2: 26; SKKanGAS inh: 8; tim10-1 inh: 42*; tim10-1 conf: 26

Results for O=C(c1ccc(S(=O)(=O)Cc2cc(F)ccc2F)c([N+](=O)[O-])c1)N1CCCCC1 ?
TIM10 inh: 20; V-ATPase pH: -1; tim23-1 inh: 44; PfHsp90 yeast 2: -3; SKKanGAS inh: -4; tim10-1 inh: 44*; tim10-1 conf: 29*

How did Cc1cc(Cl)ccc1OCCCC(=O)N1CCOCC1 do in these assays?
TIM10 inh: 8; V-ATPase pH: 0; tim23-1 inh: 19; SKKanGAS inh: 6; tim10-1 inh: 42*; tim10-1 conf: 29

Results for Cc1ccc(C(=O)NCC(=O)OCC(=O)c2ccc(Br)s2)cc1 ?
TIM10 inh: 5; V-ATPase pH: 2; tim23-1 inh: 16; SKKanGAS inh: -4; tim10-1 inh: 1

What do the screens show for `COCCCNC(=O)c1cc(S(=O)(=O)N2CCC3(CC2)OCCO3)ccc1F`?
V-ATPase pH: 3

Results for COc1ccccc1/C=C/[C@@H]1C[C@H]2CN(Cc3cccc(Cl)c3)C(=O)[C@]23CCCN13 ?
TIM10 inh: 20; V-ATPase pH: 2; tim23-1 inh: 27; PfHsp90 yeast 2: -12; SKKanGAS inh: -1; tim10-1 inh: 43*; tim10-1 conf: 26

How did COc1cc(C(=O)OCC(=O)N2CCOCC2)c([N+](=O)[O-])cc1OC do in these assays?
TIM10 inh: -2; V-ATPase pH: -4; tim23-1 inh: -10; PfHsp90 yeast 2: 2; SKKanGAS inh: -6; tim10-1 inh: 3
